The source of these data is ChEMBL document CHEMBL1961873, “Compounds: GSK PKIS; Assays: Nanosyn kinase panel” (2012).

The target in test [1] is T1, Mitogen-activated protein kinase 12 (Homo sapiens) (UniProt P53778).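 Further: values are averaged p38gamma kinase inhibition readings, compounds tested at 1 µM.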
T1 sequence (whole entry): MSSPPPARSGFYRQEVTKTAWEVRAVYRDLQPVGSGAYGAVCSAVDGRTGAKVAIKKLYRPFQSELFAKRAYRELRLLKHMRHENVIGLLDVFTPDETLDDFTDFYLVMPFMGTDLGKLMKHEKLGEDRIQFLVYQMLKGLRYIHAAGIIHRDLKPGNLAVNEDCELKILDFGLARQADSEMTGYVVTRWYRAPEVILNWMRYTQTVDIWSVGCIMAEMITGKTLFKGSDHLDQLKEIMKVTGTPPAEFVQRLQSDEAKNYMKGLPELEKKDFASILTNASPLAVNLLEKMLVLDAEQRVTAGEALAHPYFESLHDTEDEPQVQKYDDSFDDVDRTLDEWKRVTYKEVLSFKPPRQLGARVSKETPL
As to conditions: at 1 µM.

The target in test [2] is SRSF protein kinase 1 (Homo sapiens) (UniProt Q96SB4). As to conditions: at 0.1 µM.
The target is the same in test [3]. The note with it: at 1 µM.
In test [4] the target is Phosphatidylinositol 4,5-bisphosphate 3-kinase catalytic subunit alpha isoform (Homo sapiens) (UniProt P42336). As to conditions: at 0.1 µM.
Test [5] shares this target. The note with it: at 1 µM.
Test [6] addresses T2, Phosphatidylinositol 4,5-bisphosphate 3-kinase catalytic subunit delta isoform (Homo sapiens) (UniProt O00329).
T2 sequence (whole entry): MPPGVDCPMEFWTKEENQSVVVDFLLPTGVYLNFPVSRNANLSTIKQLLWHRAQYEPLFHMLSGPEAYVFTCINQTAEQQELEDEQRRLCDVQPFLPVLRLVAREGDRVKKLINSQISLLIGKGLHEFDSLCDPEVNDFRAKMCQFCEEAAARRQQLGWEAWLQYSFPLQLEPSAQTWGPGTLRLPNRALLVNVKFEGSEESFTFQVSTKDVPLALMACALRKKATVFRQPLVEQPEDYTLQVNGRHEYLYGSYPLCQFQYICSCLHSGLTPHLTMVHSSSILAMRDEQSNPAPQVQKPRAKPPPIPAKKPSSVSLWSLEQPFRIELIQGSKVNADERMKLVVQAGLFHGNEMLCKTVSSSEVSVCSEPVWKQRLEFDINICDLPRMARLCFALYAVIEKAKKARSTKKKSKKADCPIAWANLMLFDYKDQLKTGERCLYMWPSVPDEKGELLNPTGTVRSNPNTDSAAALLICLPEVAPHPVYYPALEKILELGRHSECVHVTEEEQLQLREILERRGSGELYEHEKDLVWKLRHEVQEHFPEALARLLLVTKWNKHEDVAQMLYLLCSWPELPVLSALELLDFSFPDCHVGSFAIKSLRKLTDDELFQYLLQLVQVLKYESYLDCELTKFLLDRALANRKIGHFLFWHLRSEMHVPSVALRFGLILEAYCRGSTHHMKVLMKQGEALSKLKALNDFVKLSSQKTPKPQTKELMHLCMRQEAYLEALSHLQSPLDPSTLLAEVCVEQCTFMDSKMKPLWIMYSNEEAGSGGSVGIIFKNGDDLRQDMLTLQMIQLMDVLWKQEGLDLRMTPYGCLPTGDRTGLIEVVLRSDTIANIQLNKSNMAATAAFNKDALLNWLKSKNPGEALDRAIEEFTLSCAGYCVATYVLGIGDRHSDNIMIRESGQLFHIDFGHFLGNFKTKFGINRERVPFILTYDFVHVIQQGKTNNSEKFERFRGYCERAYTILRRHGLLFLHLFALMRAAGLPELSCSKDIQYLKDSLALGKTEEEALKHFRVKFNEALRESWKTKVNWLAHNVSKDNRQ
The note with it: at 0.1 µM.

Test [7] has as its target T2, Phosphatidylinositol 4,5-bisphosphate 3-kinase catalytic subunit delta isoform (Homo sapiens). As to conditions: at 1 µM.
Test [8] has as its target Phosphatidylinositol 4-kinase beta (Homo sapiens) (UniProt Q9UBF8). As to conditions: at 0.1 µM.
Test [9] shares this target. The note with it: at 1 µM.
For test [10], the target named is Sphingosine kinase 1 (Homo sapiens) (UniProt Q9NYA1). The note with it: at 0.1 µM.
For test [11] the target is unchanged. The note with it: at 1 µM.
Test [12] concerns the target T3, Sphingosine kinase 2 (Homo sapiens) (UniProt Q9NRA0).
T3 sequence (whole entry): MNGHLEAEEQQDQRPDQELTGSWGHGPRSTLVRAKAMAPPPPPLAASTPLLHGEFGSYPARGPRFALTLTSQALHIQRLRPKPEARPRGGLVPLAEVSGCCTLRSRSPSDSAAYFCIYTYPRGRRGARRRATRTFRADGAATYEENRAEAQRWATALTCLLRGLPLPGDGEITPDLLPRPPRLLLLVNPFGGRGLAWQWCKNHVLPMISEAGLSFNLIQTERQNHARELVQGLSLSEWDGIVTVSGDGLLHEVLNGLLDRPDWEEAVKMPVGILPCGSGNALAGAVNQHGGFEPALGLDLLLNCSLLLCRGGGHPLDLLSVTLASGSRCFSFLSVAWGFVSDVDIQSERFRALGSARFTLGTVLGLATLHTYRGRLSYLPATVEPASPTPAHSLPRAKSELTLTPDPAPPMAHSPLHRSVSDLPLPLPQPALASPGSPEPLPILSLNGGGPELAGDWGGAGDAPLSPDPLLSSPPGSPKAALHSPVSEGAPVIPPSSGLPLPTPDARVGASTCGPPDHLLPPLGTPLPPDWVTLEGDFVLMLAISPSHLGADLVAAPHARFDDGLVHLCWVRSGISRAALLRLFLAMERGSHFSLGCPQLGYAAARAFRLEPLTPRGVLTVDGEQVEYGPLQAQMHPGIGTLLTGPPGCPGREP
The note with it: at 0.1 µM.

Test [13] has as its target T3, Sphingosine kinase 2 (Homo sapiens). The note with it: at 1 µM.
The target in test [14] is Casein kinase II subunit alpha (Homo sapiens) (UniProt P68400). As to conditions: at 0.1 µM.
Test [15] shares this target. As to conditions: at 1 µM.
Test [16] has as its target T4, Inhibitor of nuclear factor kappa-B kinase subunit alpha (Homo sapiens) (UniProt O15111).
T4 sequence (whole entry): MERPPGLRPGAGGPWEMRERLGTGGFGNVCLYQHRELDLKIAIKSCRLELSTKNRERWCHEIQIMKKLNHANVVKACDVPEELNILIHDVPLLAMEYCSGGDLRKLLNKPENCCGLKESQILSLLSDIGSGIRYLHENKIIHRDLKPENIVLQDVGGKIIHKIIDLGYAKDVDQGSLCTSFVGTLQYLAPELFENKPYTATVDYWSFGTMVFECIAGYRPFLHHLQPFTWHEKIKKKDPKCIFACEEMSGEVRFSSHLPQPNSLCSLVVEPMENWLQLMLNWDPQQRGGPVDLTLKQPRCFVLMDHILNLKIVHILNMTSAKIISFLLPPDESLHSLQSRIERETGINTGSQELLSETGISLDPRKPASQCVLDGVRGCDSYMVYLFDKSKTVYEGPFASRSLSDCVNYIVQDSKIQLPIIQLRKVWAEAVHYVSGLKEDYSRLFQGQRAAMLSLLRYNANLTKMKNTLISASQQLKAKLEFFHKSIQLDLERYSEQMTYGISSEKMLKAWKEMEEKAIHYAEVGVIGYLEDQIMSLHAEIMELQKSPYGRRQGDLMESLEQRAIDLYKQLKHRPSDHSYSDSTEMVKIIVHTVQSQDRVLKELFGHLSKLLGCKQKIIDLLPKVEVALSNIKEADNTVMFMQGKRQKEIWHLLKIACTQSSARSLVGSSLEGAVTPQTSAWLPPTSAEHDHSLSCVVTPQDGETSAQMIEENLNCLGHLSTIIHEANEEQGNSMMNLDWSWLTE
The note with it: at 0.1 µM.

For test [17], the target named is T4, Inhibitor of nuclear factor kappa-B kinase subunit alpha (Homo sapiens). The note with it: at 1 µM.
Test [18] addresses T5, Inhibitor of nuclear factor kappa-B kinase subunit beta (Homo sapiens) (UniProt O14920).
T5 sequence (whole entry): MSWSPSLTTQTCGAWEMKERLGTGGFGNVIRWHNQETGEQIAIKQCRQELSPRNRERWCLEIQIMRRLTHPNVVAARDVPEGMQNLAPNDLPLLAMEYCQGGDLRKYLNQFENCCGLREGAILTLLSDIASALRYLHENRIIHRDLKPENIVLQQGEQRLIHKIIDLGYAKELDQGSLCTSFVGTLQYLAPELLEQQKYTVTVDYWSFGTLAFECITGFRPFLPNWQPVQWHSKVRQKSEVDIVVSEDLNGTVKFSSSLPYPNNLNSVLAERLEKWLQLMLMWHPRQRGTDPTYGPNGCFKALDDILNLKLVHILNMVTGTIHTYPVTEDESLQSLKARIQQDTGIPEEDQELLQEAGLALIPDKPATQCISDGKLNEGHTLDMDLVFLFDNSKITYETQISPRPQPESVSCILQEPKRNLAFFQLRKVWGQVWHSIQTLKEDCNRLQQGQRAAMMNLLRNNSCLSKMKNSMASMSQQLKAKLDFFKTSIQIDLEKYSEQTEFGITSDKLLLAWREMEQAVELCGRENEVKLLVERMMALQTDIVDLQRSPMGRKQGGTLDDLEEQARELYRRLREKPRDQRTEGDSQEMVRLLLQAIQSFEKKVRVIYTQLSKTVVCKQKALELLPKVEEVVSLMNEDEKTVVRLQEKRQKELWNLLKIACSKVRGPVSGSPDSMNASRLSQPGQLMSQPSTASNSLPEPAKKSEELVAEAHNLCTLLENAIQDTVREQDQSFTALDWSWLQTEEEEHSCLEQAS
As to conditions: at 0.1 µM.

Test [19] deals with T5, Inhibitor of nuclear factor kappa-B kinase subunit beta (Homo sapiens). The note with it: at 1 µM.
In test [20] the target is T6, Inhibitor of nuclear factor kappa-B kinase subunit epsilon (Homo sapiens) (UniProt Q14164).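 Further: mean inhibition of IKKε reported, from the GSK PKIS dataset.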
T6 sequence (whole entry): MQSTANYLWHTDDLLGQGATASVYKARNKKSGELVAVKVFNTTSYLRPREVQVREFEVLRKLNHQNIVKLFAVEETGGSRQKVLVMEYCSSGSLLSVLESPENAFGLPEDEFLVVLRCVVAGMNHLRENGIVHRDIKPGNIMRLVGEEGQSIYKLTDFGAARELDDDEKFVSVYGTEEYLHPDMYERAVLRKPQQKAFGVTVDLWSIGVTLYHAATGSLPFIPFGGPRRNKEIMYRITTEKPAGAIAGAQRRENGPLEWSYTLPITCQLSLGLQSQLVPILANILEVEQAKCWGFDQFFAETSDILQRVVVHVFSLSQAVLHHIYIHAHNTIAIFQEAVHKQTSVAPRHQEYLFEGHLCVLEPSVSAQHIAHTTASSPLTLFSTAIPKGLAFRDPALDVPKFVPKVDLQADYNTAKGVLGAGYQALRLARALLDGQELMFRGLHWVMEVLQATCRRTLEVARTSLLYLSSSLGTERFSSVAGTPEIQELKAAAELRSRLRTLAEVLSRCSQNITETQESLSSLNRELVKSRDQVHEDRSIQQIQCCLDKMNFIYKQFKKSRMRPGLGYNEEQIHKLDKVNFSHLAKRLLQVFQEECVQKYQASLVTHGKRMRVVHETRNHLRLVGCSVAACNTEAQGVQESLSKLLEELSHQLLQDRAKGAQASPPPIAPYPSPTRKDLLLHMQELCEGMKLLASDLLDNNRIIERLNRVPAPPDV
As to conditions: at 0.1 µM.

Sequence of Sphingosine kinase 1 (Homo sapiens) (Q9NYA1 whole entry): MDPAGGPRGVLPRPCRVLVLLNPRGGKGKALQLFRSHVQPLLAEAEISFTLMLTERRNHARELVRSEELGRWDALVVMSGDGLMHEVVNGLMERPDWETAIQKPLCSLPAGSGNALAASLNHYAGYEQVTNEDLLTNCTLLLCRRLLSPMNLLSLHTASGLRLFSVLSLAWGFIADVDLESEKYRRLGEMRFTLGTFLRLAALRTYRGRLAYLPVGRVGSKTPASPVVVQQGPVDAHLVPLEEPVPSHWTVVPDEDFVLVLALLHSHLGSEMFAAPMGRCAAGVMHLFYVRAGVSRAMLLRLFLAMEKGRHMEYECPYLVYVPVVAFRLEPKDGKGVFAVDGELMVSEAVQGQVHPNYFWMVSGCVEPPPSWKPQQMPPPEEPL
Sequence of Phosphatidylinositol 4-kinase beta (Homo sapiens) (Q9UBF8 2-816 limits assumed): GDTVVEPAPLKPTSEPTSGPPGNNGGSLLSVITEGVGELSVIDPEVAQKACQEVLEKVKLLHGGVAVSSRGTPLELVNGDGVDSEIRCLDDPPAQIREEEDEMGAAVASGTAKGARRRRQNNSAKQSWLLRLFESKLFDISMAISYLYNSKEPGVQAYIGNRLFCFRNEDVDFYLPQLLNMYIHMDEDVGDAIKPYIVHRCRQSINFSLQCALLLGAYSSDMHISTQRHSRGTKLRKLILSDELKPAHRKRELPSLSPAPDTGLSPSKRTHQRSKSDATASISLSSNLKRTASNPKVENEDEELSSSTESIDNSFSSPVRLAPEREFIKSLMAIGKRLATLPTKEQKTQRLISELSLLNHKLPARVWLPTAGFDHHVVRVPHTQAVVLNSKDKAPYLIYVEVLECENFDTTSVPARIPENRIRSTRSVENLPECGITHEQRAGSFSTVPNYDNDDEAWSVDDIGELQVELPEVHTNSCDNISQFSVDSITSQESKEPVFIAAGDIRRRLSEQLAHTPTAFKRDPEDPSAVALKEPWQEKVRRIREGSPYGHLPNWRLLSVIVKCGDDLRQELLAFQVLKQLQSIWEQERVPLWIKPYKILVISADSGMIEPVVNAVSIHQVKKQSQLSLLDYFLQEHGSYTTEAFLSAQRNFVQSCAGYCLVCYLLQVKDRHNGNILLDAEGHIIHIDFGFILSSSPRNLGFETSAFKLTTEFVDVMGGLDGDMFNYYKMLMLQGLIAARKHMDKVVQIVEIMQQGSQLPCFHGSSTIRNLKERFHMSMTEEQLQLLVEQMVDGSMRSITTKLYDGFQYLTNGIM
Sequence of SRSF protein kinase 1 (Homo sapiens) (Q96SB4 whole entry): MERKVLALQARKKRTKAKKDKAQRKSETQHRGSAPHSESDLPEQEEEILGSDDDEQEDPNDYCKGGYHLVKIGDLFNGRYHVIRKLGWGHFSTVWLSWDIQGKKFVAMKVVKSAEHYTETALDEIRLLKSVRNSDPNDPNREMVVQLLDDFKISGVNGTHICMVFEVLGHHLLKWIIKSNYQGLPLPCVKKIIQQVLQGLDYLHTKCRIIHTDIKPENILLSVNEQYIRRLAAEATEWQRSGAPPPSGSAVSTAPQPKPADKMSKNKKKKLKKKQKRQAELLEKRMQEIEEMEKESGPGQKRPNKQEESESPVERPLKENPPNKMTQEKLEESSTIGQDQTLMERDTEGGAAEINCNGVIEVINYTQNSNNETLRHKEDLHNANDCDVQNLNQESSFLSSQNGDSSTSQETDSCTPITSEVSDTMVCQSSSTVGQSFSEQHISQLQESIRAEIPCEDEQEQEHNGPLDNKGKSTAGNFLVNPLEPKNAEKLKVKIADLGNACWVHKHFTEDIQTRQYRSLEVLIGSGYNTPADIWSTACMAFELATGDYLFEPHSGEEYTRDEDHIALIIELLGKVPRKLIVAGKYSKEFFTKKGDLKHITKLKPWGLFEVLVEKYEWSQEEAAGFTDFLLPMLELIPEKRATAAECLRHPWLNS
Sequence of Casein kinase II subunit alpha (Homo sapiens) (P68400 whole entry, looked up): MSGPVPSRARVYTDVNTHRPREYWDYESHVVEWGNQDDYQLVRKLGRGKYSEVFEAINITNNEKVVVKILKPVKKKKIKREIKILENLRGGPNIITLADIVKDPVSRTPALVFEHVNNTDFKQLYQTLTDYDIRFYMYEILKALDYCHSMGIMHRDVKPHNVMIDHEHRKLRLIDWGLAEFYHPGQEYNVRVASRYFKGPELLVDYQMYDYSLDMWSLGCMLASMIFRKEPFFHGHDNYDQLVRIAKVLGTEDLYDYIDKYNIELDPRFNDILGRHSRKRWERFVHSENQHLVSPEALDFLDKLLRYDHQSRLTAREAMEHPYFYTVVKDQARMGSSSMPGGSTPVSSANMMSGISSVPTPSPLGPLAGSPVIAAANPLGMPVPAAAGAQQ
Sequence of Phosphatidylinositol 4,5-bisphosphate 3-kinase catalytic subunit alpha isoform (Homo sapiens) (P42336 whole entry, canonical isoform): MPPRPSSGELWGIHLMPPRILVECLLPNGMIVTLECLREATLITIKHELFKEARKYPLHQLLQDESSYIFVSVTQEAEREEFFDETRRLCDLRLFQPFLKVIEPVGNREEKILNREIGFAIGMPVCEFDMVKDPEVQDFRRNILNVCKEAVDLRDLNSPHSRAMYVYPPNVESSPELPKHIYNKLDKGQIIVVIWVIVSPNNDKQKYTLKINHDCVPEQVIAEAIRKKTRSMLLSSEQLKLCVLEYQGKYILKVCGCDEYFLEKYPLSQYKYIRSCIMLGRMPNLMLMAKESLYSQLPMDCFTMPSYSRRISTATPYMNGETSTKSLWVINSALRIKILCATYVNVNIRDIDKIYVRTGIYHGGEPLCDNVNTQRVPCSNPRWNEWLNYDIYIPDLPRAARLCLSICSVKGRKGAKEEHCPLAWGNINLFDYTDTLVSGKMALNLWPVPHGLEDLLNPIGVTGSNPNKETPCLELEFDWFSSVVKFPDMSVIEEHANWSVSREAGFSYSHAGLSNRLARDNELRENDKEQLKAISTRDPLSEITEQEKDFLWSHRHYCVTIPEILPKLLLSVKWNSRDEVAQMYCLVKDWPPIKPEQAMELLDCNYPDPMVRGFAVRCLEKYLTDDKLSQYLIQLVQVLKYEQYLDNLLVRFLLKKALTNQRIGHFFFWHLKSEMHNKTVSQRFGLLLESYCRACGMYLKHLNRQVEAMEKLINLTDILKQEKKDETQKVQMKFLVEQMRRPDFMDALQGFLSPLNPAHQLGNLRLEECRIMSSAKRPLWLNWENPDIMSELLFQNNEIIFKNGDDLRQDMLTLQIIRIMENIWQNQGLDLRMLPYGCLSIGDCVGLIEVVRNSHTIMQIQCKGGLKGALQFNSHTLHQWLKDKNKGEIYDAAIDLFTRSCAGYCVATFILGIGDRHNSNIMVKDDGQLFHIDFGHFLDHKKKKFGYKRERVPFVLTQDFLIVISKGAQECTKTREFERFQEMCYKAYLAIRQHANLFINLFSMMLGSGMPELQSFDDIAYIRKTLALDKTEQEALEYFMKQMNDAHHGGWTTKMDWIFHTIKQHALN

`c1ccc(Nc2ncc(-c3ccccc3)o2)cc1`: the inhibition (as a rule, the relative decrease from the control value, in per cent) was 5.26% in test [1]; -2.25% in test [2]; -2.19% in test [3]; 5.87% in [4]; 6.84% in test [5]; 1.87% in test [6]. The inhibition in test [7] was 4.99%; in test [8], 5.07%; in test [9], -3.06%; in test [10] it was 2.26%; in [11], 5.25%; in test [12], 0.84%. In addition, the inhibition is 7.14% in test [13]; 8.1% in test [14]; 4.81% in [15]; 4.42% in test [16]; 6.78% in [17]; 5.92% in test [18]. For the same compound, the inhibition is 7.79% in test [19] and 3.13% in test [20].

For `COc1cccc(-n2ncc3c(N/N=C/c4ccc(S(C)(=O)=O)cc4)ncnc32)c1`, the inhibition is 2.32% in test [1]; -0.76% in test [2]; 0.02% in test [3]; 1.3% in test [4]; 1.54% in [5]; 1% in test [6]. Further, the inhibition is 2.43% in test [7]; -0.72% in test [8]; -2.28% in [9]; -1.72% in [10]; 10.4% in test [11]; 2.7% in [12]. In addition, the inhibition in test [13] was -2.05%; in test [14], 23.1%; in test [15] it was 39.1%; in test [16], -1.85%; in [17] it was -0.62%; in test [18], -1.48%. The figures for the inhibition in test [19] and in test [20] were -0.15% and 1.8%, respectively.

In the case of `NC(=O)c1cccc(Nc2nccc(Nc3cccc(F)c3)n2)c1`, the inhibition was 1.35% in test [1]; -2.36% in test [2]; -1.96% in test [3]; -0.28% in test [4]; 1.22% in [5]; -1.45% in test [6]. Besides, the inhibition in test [7] was -4.65%; in test [8] it was 3.27%; in test [9] it was 1.27%; in test [10], 0.35%; in [11] it was 0.76%; in [12] it was 0%. Moreover, the inhibition came out at 0.34% in test [13]; 1.61% in [14]; 3.67% in test [15]; 0.56% in [16]; 4.67% in test [17]; 6.25% in test [18]. Besides, the inhibition came out at 22.3% in test [19] and 2.08% in test [20].

With `C[C@@H](Oc1cc(-n2cnc3ccc(OCC4CCN(C)CC4)cc32)sc1C(N)=O)c1ccccc1C(F)(F)F`, the inhibition is -2.08% in test [1]; -0.56% in [2]; 1.16% in test [3]; -1.6% in test [4]; 13.3% in [5]; 2.19% in test [6]. The inhibition in [7] was 55.9%; in [8], 6.54%; in test [9], 0.1%; in test [10], 0.59%; in test [11], 1.96%; in test [12], -2.47%. Moreover, the inhibition in test [13] was -0.08%; in [14], 6.68%; in [15], 7.31%; in test [16], -3.27%; in test [17] it was -3.79%; in test [18] it was -5.4%. In addition, the inhibition in test [19] was -3.39%; in [20] it was -3.26%.
